# Assay results taken from the supplement of paper PMC10849652.
# About 7,900 targets were measured; listed, in parts, are those with a hit and a random draw of the rest. About 0.6% of all pairs of compound and target were hits. A number with no mark means an inactive call.
# Key:
# Assay in all cases: log2 fold change, soluble protein after heating vs DMSO (PISA); higher = thermal stabilisation; K562 cells, 10 uM, 30 min; active = over 0.2 and 3.5 SD of the protein, either way, in both replicates (recomputed)
# [1] = compound: CC1=C(C=C(C=C1)NC(=O)C2=CC(=CC=C2)C(C)(C)C#N)NC3=CC4=C(C=C3)N=CN(C4=O)C
# How it was run: (§1)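 Thermal stability values are relative to control samples and come from duplicates. They are expressed as log2 fold changes. For measurement, K562 cells (2×10^6 cells/mL) received 10 μM compound for 30 min, and aliquots were heated for 3 min over 48°C-58°C, pooled, and extracted at 4°C in PBS with 0.5% NP-40. Soluble protein, the supernatant after 21,000xg for 90 min, was quantified by TMTpro 16plex LC-MS/MS with equalised channel sums.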
# [2] = compound: CC1=C(C=C(C=C1)NC(=O)C2=CC(=CC=C2)N(C)C)NC(=O)C3=CC=C(C=C3)O
# How it was run: as §1
# [3] = compound: CC1=CC=C(C=C1)SC2=C3C=C(SC3=CN=C2)C(=O)N
# How it was run: as §1
# [4] = compound: CC1=NC(=CC=C1)C2=C(N=C(N2)C(C)(C)C)C3=CC4=NC=CN=C4C=C3
# How it was run: as §1
# Nexturastat A = compound: CCCCN(Cc1ccc(C(=O)NO)cc1)C(=O)Nc1ccccc1 [Nexturastat A]
# How it was run: as §1
# vemurafenib = compound: CCCS(=O)(=O)Nc1ccc(F)c(C(=O)c2c[nH]c3ncc(-c4ccc(Cl)cc4)cc23)c1F [vemurafenib]
# How it was run: as §1
# [5] = compound: CCCS(=O)(=O)Nc1ccc(F)c(C(=O)c2c[nH]c3ncc(Cl)cc23)c1F
# How it was run: as §1
# [6] = compound: CCCc1cc(C)[nH]c(=O)c1CNC(=O)c1cc(-c2ccnc(N3CCN(C)CC3)c2)cc2c1cnn2C(C)C
# How it was run: as §1
# givinostat = compound: CCN(CC)Cc1ccc2cc(COC(=O)Nc3ccc(C(=O)NO)cc3)ccc2c1 [givinostat]
# How it was run: as §1
# barasertib = compound: CCN(CCCOc1ccc2c(Nc3cc(CC(=O)Nc4cccc(F)c4)[nH]n3)ncnc2c1)CCOP(=O)(O)O [barasertib]
# How it was run: as §1
# [7] = compound: CC[C@@H]1C(=O)N(C)c2cnc(Nc3ccc(C(=O)NC4CCN(C)CC4)cc3OC)nc2N1C1CCCC1
# How it was run: as §1
# volasertib = compound: CC[C@@H]1C(=O)N(C)c2cnc(Nc3ccc(C(=O)N[C@H]4CC[C@H](N5CCN(CC6CC6)CC5)CC4)cc3OC)nc2N1C(C)C [volasertib]
# How it was run: as §1
# [8] = compound: CC[C@H](C)N1C=C(C2=C(C=C(C=C21)C3=CN=C(C=C3)N4CCNCC4)C(=O)NCC5=C(C=C(NC5=O)C)C)C
# How it was run: as §1
# epoxomicin = compound: CC[C@H](C)[C@@H](C(=O)N[C@@H]([C@@H](C)O)C(=O)N[C@@H](CC(C)C)C(=O)[C@]1(CO1)C)NC(=O)[C@H]([C@@H](C)CC)N(C)C(=O)C [epoxomicin]
# How it was run: as §1
# [9] = compound: CCn1c(C(=O)N(C2CC2)C2CC2)cc2c3c(ncn3C)c(Nc3cc(C)n(C)n3)nc21
# How it was run: as §1
# [10] = compound: CCn1cc(-c2ccnc3[nH]c(-c4cccc(CN(C)C)c4)cc23)c(-c2ccc(NC(=O)N(C)C)cc2)n1
# How it was run: as §1
# [11] = compound: CN(C)CC(=O)Nc1ccc2[nH]c(=O)c3ccccc3c2c1
# How it was run: as §1
# rosiglitazone = compound: CN(CCOC1=CC=C(C=C1)C[C@H]2C(=O)NC(=O)S2)C3=CC=CC=N3 (racemic) [rosiglitazone]
# How it was run: as §1
# [12] = compound: CN1C2=C(C3=C1C(=O)N(N=C3)CC4=CC(=CC=C4)N)SC(=C2)S(=O)C
# How it was run: as §1
# [13] = compound: CN1CCC(CNc2ccc3ncc(-c4cccc(OC(F)(F)F)c4)n3n2)CC1
# How it was run: as §1
# UniProt O75153, sequence (O75153 whole entry, looked up): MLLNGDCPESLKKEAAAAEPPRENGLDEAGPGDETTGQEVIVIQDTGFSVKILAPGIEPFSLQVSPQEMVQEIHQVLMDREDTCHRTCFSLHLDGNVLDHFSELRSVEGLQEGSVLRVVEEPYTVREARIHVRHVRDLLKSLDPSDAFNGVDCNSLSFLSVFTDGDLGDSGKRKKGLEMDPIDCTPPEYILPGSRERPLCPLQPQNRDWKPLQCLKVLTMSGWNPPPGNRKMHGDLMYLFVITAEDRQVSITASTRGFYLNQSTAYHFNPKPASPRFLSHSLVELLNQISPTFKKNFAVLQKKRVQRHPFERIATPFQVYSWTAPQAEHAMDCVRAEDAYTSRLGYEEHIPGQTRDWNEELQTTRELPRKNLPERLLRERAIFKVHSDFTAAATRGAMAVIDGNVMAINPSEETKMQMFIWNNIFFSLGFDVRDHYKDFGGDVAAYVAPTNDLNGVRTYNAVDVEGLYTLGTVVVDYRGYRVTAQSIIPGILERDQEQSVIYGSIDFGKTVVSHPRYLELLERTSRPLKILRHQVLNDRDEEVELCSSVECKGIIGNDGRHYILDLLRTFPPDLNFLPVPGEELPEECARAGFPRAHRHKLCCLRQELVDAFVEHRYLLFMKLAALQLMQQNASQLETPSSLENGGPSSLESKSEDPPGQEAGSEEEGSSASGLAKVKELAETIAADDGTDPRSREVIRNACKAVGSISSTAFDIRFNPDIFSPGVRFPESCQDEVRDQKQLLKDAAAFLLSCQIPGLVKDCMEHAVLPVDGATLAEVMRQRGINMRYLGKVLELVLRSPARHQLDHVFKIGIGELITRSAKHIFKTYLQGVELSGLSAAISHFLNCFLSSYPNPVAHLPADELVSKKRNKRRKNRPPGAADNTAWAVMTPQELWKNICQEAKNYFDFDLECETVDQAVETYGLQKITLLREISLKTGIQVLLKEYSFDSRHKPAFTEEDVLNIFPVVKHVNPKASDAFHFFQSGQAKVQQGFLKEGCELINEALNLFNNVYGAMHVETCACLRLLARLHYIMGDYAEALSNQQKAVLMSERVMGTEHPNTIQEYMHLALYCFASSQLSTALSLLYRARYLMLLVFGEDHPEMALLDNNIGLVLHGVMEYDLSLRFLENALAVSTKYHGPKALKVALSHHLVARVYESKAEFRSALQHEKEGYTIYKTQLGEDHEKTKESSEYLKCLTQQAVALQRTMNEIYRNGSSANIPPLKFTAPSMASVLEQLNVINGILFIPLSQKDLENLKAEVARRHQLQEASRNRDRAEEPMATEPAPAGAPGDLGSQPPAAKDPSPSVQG
# UniProt Q8N1A6, sequence (Q8N1A6 whole entry, looked up): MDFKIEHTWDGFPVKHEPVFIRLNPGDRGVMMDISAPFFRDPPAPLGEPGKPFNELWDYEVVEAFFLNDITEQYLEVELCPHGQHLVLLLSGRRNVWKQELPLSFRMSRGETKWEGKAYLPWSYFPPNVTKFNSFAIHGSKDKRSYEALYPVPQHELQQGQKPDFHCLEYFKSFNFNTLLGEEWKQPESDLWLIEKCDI
# UniProt Q8N668, sequence (Q8N668 whole entry, looked up): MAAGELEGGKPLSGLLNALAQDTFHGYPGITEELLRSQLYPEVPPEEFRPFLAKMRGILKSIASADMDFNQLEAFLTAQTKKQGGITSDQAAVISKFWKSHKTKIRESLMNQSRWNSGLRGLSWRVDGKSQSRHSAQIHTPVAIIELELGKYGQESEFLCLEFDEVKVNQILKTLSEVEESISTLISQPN
# UniProt Q9UNS2, sequence (Q9UNS2 whole entry, looked up): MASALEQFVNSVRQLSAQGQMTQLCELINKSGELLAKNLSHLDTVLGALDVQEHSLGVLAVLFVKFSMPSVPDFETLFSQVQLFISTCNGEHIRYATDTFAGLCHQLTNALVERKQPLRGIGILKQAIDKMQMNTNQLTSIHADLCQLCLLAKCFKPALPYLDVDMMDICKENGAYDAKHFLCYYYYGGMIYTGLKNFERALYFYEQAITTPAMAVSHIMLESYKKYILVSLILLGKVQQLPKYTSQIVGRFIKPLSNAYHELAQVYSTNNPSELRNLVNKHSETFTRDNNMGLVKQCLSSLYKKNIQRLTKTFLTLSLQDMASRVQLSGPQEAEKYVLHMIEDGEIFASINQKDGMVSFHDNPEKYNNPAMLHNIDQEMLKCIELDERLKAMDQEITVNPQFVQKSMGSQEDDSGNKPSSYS
# UniProt Q5BKX5, sequence (Q5BKX5 whole entry, looked up): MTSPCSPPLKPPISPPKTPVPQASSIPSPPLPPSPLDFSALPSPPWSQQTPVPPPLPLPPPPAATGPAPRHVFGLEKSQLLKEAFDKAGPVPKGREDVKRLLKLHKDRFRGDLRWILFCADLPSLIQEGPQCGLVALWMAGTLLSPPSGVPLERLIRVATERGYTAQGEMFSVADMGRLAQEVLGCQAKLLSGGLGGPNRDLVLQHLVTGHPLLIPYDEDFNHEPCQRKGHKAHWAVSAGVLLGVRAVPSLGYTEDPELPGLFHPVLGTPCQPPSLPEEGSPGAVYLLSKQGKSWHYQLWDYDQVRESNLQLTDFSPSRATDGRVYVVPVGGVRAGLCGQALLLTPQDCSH
# UniProt O95273, sequence (O95273 whole entry, looked up): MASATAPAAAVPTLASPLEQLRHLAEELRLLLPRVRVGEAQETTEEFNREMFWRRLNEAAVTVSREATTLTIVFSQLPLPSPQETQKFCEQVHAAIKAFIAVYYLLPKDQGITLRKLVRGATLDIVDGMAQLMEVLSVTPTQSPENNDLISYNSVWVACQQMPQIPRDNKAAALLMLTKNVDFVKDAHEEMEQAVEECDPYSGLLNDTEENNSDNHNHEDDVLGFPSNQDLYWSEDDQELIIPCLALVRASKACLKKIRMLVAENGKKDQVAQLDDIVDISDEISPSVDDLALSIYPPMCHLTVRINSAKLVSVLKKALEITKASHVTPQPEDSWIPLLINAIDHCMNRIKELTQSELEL
# UniProt Q86X95, sequence (Q86X95 whole entry, looked up): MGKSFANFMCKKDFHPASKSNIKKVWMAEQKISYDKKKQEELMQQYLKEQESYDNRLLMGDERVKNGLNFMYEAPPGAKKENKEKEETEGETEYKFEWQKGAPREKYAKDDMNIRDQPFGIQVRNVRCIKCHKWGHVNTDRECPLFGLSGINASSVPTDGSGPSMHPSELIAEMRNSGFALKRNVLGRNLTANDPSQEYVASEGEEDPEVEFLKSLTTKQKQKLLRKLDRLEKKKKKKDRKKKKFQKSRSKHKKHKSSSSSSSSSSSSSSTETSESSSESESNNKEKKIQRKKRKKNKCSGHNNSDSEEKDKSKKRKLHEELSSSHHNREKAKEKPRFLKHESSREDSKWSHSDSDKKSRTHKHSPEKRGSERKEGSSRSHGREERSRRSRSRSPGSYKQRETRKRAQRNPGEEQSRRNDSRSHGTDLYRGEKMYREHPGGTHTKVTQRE
# UniProt P14635, sequence (P14635 whole entry, looked up): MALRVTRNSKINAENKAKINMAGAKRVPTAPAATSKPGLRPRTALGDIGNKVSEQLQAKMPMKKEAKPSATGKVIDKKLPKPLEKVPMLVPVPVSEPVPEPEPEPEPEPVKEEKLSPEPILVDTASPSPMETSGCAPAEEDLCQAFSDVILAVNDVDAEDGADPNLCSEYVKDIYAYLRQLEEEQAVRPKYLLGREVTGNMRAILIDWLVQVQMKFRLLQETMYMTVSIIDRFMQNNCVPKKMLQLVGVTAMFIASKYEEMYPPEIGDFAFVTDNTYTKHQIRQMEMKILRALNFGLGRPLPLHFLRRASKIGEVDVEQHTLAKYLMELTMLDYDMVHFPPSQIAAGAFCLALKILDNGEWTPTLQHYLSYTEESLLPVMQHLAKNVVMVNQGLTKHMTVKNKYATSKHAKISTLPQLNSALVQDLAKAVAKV
# UniProt P46109, sequence (P46109 whole entry, looked up): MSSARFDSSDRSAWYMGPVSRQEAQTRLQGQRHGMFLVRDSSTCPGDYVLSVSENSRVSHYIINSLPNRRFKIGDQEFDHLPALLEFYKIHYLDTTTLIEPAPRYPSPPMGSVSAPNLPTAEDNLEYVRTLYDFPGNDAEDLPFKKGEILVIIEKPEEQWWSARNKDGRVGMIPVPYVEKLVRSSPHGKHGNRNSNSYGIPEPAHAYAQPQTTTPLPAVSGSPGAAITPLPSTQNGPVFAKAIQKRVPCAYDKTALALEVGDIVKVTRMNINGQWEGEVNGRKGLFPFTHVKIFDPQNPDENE
# UniProt P46527, sequence (P46527 whole entry, looked up): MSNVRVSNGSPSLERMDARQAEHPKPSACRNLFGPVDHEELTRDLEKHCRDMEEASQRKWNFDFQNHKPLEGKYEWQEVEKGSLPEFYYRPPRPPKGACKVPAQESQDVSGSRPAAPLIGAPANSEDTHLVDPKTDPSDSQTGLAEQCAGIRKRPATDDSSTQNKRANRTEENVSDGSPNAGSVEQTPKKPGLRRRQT
# UniProt Q14061, sequence (Q14061 whole entry, looked up): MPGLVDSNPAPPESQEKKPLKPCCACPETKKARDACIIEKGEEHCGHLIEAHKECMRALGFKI
# UniProt Q9H9S4, sequence (Q9H9S4 whole entry, looked up): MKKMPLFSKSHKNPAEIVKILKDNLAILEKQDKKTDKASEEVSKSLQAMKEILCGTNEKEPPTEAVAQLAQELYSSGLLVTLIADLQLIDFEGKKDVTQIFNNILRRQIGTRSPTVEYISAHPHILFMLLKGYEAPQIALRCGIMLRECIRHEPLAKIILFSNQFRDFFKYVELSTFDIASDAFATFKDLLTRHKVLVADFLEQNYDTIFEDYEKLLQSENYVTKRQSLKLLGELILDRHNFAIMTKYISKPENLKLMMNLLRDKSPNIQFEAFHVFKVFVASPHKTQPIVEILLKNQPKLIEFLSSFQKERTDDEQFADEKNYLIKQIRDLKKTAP
# UniProt O15182, sequence (O15182 whole entry, looked up): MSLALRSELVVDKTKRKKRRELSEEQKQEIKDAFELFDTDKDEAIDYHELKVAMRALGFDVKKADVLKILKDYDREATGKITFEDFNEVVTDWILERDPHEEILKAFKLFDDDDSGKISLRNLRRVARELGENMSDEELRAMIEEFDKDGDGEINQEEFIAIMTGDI
Target,log2 fold change [1],log2 fold change [2],log2 fold change [3],log2 fold change [4],log2 fold change (Nexturastat A),log2 fold change (vemurafenib),log2 fold change [5],log2 fold change [6],log2 fold change (givinostat),log2 fold change (barasertib),log2 fold change [7],log2 fold change (volasertib),log2 fold change [8],log2 fold change (epoxomicin),log2 fold change [9],log2 fold change [10],log2 fold change [11],log2 fold change (rosiglitazone),log2 fold change [12],log2 fold change [13]
C4orf33 (UniProt Q8N1A6),-0.101,0.04,0.049,-0.049,0.018,-0.01,-0.082,0.07,0.055,0.03,0.044,0.066,0.007,-0.084,-0.034,-0.062,-0.007,0.155,0.009,-0.027
CDC37L1 (UniProt Q7L3B6),0.035,0.001,-0.054,-0.021,-0.028,-0.008,0.019,0.063,0.044,0.063,-0.14,-0.199,0.059,0.029,0.02,0.091,-0.054,0.005,0.001,-0.048
COPS3 (UniProt Q9UNS2),-0.008,-0.013,0.009,0.034,-0.02,0.004,0.011,-0.044,-0.056,0.016,0.001,-0.017,-0.001,0.054,0,-0.014,-0.017,0.007,-0.038,-0.03
CCNB1 (UniProt P14635),0.021,-0.043,0.011,0,0.017,0.03,0.008,-0.033,0.007,-0.007,0.023,0.026,-0.027,0.083,-0.007,-0.004,0.012,0.017,-0.043,-0.032
COMMD1 (UniProt Q8N668),0.037,-0.064,-0.048,0.056,0.011,-0.038,0.097,0.056,0.122,0.057,-0.029,-0.041,0.054,-0.071,-0.063,0.157,0.019,0.016,–,0.295
CETN3 (UniProt O15182),0.001,0.012,-0.099,-0.102,-0.01,-0.056,-0.164,-0.116,0.008,0.043,0.037,-0.028,0.006,0.042,0.032,-0.014,-0.043,0.032,-0.013,-0.287 (active)
CLUH (UniProt O75153),-0.017,-0.08,-0.002,-0.072,-0.022,0.047,-0.03,0.049,0.016,0.033,0.225,0.632 (active),0.015,-0.028,0.047,-0.113,0.094,0.134,0.019,0.387 (active)
CRKL (UniProt P46109),-1.25 (active),-0.029,0.014,0.019,-0.003,-0.018,-0.009,-0.024,0.009,0.01,-0.012,-0.039,0.007,0,0.008,0,0.012,0.017,0,-0.016
COPS3 isoform 2 (UniProt Q9UNS2),-0.154,0.03,0.066,-0.128,-0.113,-0.303,-0.14,-0.162,–,0.065,0.079,0.031,0.001,0.059,–,-0.075,-0.165,-0.046,–,-0.124
CRYM-AS1 (UniProt A6NIL9),0.239,-0.066,–,-0.224,0.332,0.161,–,-0.049,0.189,-0.036,-0.04,–,0.233,-0.107,0.104,-0.029,0.089,-0.068,0.04,-0.714 (active)
CCNDBP1 (UniProt O95273),-0.104,0.027,–,–,–,-0.074,–,-0.091,-0.046,0.088,0.088,–,0.133,–,-0.045,-0.036,-0.094,0.032,0.013,-0.048
COX17 (UniProt Q14061),-0.015,-0.358,–,0.024,0,0.029,–,0.025,0.029,–,–,–,0.044,0.504,-0.097,-0.154,-0.051,–,-0.146,0.055
CDCA2 (UniProt Q69YH5),-0.134,0.033,-0.047,-0.299,0.638 (active),-0.009,-0.043,-0.027,0.382,–,0.193,0.275,-0.131,-0.025,0.015,0.152,-0.038,–,–,0.205
C19orf54 (UniProt Q5BKX5),0.096,-0.053,0.127,-0.104,-0.025,-0.118,0.077,–,0.044,–,0.054,-0.06,–,0.094,-0.152,0.056,0.036,–,-0.177,-0.141
CIR1 (UniProt Q86X95),-0.04,-0.38,0.047,-0.018,0.199,-0.156,-0.129,0.047,-0.015,-0.105,0,0.049,–,-0.212,-0.015,0.055,0.142,-0.169,0.234,-0.458
CDKN1B (UniProt P46527),-0.016,-0.009,-0.026,0,0.148,-0.176,-0.048,0.057,0.051,-0.063,–,0.028,-0.083,0.393,-0.034,0.036,0.025,0.067,0.06,0.073
CAB39L (UniProt Q9H9S4),-0.142,-0.008,0.004,-0.043,0.003,-0.013,-0.001,–,-0.025,0.043,-0.134,-0.054,–,0.018,0.008,0.161,-0.169,0.107,-0.047,0.072
